Source: PubChem BioAssay AID2221 (Broad Institute, 2009)
Among all 290,000 compounds or so, about 2,200 (0.76%) were called active. Only a selection was taken, and actives are over-represented in it overall. A number with no mark means an inactive call. Rule as the data show it: active = inhibition above about 30%; inconclusive = no clear call, values can overlap the other calls; inactive = below that.

Biological target: Protein RecA (Mycobacterium tuberculosis (strain ATCC 25618 / H37Rv)) (UniProt P9WHJ3)
Sequence (P9WHJ3 whole entry, looked up): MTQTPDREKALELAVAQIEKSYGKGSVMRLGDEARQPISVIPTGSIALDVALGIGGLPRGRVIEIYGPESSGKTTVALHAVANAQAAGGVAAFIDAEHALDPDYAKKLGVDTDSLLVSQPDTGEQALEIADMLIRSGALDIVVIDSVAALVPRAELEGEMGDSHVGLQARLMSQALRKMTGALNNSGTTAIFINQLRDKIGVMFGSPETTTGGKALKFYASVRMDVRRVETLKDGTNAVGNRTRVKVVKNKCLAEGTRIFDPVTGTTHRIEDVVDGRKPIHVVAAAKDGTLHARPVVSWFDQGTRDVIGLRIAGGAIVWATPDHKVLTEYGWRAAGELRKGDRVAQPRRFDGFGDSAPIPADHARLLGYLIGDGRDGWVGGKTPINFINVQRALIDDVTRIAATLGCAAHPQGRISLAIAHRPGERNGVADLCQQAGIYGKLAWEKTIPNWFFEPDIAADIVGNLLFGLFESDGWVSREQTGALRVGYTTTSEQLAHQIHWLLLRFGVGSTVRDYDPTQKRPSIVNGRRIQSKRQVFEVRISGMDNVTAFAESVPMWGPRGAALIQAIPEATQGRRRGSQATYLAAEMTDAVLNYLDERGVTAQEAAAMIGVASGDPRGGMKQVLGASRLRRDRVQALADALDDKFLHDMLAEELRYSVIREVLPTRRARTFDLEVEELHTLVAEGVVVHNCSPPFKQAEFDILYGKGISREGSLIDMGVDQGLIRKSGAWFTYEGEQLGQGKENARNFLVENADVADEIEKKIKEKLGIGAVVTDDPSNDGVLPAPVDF
Assay: Mtb RecA intein splicing inhibitors, primary screen, biochemical, fluorescence, HTS (AID 2221);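 also: 0% = vehicle wells and 100% = reference inhibitor control wells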
Settings: cell-free RecA intein splicing, hits give high values, concentration not given here

Row | SMILES | inhibition
1 | COc1cc(/C=C2/C(=O)NN(c3cccc(Cl)c3)C2=O)cc(Br)c1O | 9.85%
2 | O=C(CN(C(=O)CNC(=O)c1cccs1)c1cccc(F)c1)NC1CCCCC1 | 2.36%
3 | O=C1C=CC(=O)N1c1ccc(N2CCCCC2)cc1 | 3.11%
4 | Cc1ccc(C(=O)COC(=O)CCN2C(=O)C3C4CC(C(Br)C4Br)C3C2=O)cc1 (stereo not drawn) | 1.16%
5 | Cc1cccc(NC(=O)c2nc[nH]c2C(=O)NCC(=O)OCc2ccccc2)c1 | -3.32%
6 | Oc1ccc(/C=N/NC2=NCCCCC2)c(O)c1 | -9.19%
7 | COc1ccc(-c2cc(C(=O)Nc3ccccc3O)c3ccccc3n2)cc1 | -0.565%
8 | C[C@H](C(=O)CC(=O)OC(C)(C)C)[C@H](O)c1ccc(C(F)(F)F)cc1 | 0.927%
9 | Cc1c(Cl)cccc1NC(=O)CCC(=O)N/N=C/c1ccco1 | -1.26%
10 | COc1cccc(N2C(=O)CN(Cc3ccccc3)C2=S)c1 | 0.665%
11 | Cc1[nH]c(C)c(S(=O)(=O)N2CCN(c3cccc(C(F)(F)F)c3)CC2)c1C(=O)N1CCCC1 | 0.869%
12 | Cc1[nH][nH]c(=O)c1C(c1ccc2c(c1)OCO2)c1c(C)[nH][nH]c1=O | 97.8% (active)
13 | COCCNC(=O)COc1ccc(N(C)S(=O)(=O)c2ccc3ccccc3c2)cc1 | 2.67%
14 | Cc1ccc(Sc2cc(N3CCOCC3)nc(-c3ccccc3)n2)cc1 | -0.766%
15 | Cc1cc(Nc2cccc(C)c2C)n2ncnc2n1 | 0.489%
16 | CC(CCn1cccn1)NC(=O)CCc1nnc(CCc2ccccc2)o1 (stereo not drawn) | 36.9% (active)
17 | COc1ccccc1CN1CCCC(N2CCN(c3ccc(F)cc3)CC2)C1 (stereo not drawn) | 1.51%
18 | COc1ccc(/C=C2/C(=O)OCc3cc(OC)c(OC)cc32)c(OC)c1 | -0.742%
19 | CCCc1[nH]nc2c1C(c1ccc(OC)c(Cn3nc(C)c(Br)c3C)c1)C(C#N)=C(N)O2 (stereo not drawn) | 16.3%
20 | COc1ccc(-c2nnc(SC(=O)N3c4ccccc4Sc4ccccc43)o2)cc1 | 46.6% (active)
21 | COc1ccc(-c2nnc(SCC(=O)c3ccc4c(c3)OCCO4)o2)cc1 | 0.107%

Row | SMILES | inhibition
22 | CCOC(=O)c1ccccc1C(=O)N1CCOCCOCCOCC1 | 0.452%
23 | COCC(C)OC(=O)c1c(N)n(CCCN2CCOCC2)c2nc3ccccc3nc12 (stereo not drawn) | -97.2%
24 | CC(C)c1ccc(N(C(=O)c2ccco2)C(C(=O)NC2CCCC2)c2cccnc2)cc1 (stereo not drawn) | 2.58%
25 | O=C(Cc1ccccc1)Nc1ccc(C(=O)Nc2ccccc2C(=O)O)cc1 | 0.81%
26 | CCN(CC)S(=O)(=O)c1cc([N+](=O)[O-])ccc1NNC(=O)Nc1ccccc1 | 0.713%
27 | Cc1ccc(CN2CCN(c3ncccn3)CC2)c(C)c1 | 0.612%
28 | Cc1ccccc1C(=O)N1CCC(C(=O)Nc2ccc(S(=O)(=O)N(C)C(C)C)cc2)CC1 | 0.242%
29 | CCN1CCC2(CC1)N=C(c1ccc(F)cc1)C(=S)N2C(=O)c1ccc(C)cc1 | 1.27%
30 | CCOC(=O)c1c(S(=O)(=O)NCC(=O)Nc2ccc(C)cc2)c(C)n(C)c1C | -0.878%
31 | S=c1nccc(-c2cc(Cl)sc2Cl)[nH]1 | 2.58%
32 | O=C(CCl)N(Cc1cccc([N+](=O)[O-])c1)c1cccc(Cl)c1 | 88.1% (active)
33 | O=C(OCC(=O)N(CCc1ccccc1)Cc1ccccc1)c1ccccc1[N+](=O)[O-] | 18.8%
34 | COc1cc(/C(=C/c2ccccc2)c2ccccc2)c2c(c1)oc1ccccc12 | -0.274%
35 | COc1ccc(OC)c(/C(C)=N\NC(=O)c2cc3cc(Cl)ccc3n2C)c1 | 9.04%
36 | CCCNC(=O)CSc1nc(Cc2ccccc2)nc2ccccc12 | 15.4%
37 | Cc1cc2[nH]ncc2cc1NC(=S)NC(=O)c1ccccc1 | 38.6% (active)
38 | CCN(CC)C(=O)CN(c1cccc([N+](=O)[O-])c1)S(=O)(=O)c1ccccc1 | 0.016%
39 | CC(=O)c1cccc(NC(=O)c2ccncc2)c1 | -0.301%
40 | O=C(Cc1c[nH]c2ccccc12)OCCOC(=O)Cc1c[nH]c2ccccc12 | 1.52%
41 | Cc1ccc(-n2nc3c(=O)n(C(C)C(=O)NCc4ccc5c(c4)OCO5)nc(C)c3c2C)cc1 (stereo not drawn) | 3.2%
42 | COc1ccccc1/C=C/C(=O)NC(=S)N1CCOCC1 | 1.89%

Row | SMILES | inhibition
43 | CN(C)c1ccc(/C=C2\NC(=S)N(Cc3ccccc3)C2=O)cc1 | -1.92%
44 | COC(=O)C1=C(Nc2ccc(C)cc2)C=C(C)C(C(=O)OC)C1c1ccc(F)cc1 (stereo not drawn) | -4.47%
45 | COc1ccc(-c2ccc(Nc3ccc(S(=O)(=O)N4CCCC4)cc3)nn2)cc1OC | -1.08%
46 | Cn1cnc2c1c(=O)n(Cc1ccccc1C#N)c(=O)n2C | -5.24%
47 | CCOC(=O)C(CC)Sc1ncnc2c1nnn2-c1ccc(F)cc1 (stereo not drawn) | 36.6% (active)
48 | CCCNC(=O)OC[C@H]1O[C@H](CCO/N=C/[C@@H](NS(=O)(=O)c2ccc(C)cc2)[C@H](C)/C=C/CC(=O)OC)C=C[C@@H]1Oc1ccc(OC)cc1 | 4.43%
49 | Cc1cc(C)n2nc(SCC(N)=O)nc2n1 | -1.48%
50 | O=C(N/N=C\c1cc(Br)c(Br)o1)C1COc2ccccc2O1 (stereo not drawn) | 0.81%
51 | CCCc1nnc(NC(=O)CCC(=O)NC2CC2)s1 | -1.59%
52 | Cc1nn(Cc2ccccc2)c2c1C(c1ccccc1)C(C#N)=C(N)O2 (stereo not drawn) | 66.3% (active)
53 | Cc1cccc(CS(=O)(=O)c2ncc(Cl)c(C(=O)Nc3ccc(F)cc3)n2)c1 | 31.6% (active)
54 | CCN(CC)S(=O)(=O)c1ccc(Cl)c(NC(=O)c2ccncc2)c1 | -0.0873%
55 | Cc1nn(C)cc1/C=C1\CCC/C(=C\c2cn(C)nc2C)C1=O | 1.91%
56 | CCc1ccc2nc(Nc3ncc(C(C)=O)c(C)n3)nc(C)c2c1 | 1.55%
57 | O=C(Nc1ccccc1Cl)Nc1cccc2cccnc12 | 6.8%
58 | CC1(C)CC(=O)c2cnc3nc4ccccc4n3c2C1 | -0.669%
59 | COc1c(O)ccc2c1CN1CCc3cc4c(cc3C1C2)OCO4 (stereo not drawn) | 68.5% (active)
60 | CCOc1ccc(NC(=O)C2CCN(C(=O)N3CCOc4ccccc43)CC2)cc1 | 2.39%
61 | COC(=O)c1nc(NC(=O)c2ccc(Cl)cc2)n[nH]1 | -2.52%
62 | CCC(c1nnnn1Cc1ccco1)N(Cc1cc2cc(OC)ccc2[nH]c1=O)C1CCCCC1 (stereo not drawn) | 30.6% (active)
63 | N#Cc1c(N)n(CCOC(=O)c2ccc(Cl)cc2)c2nc3ccccc3nc12 | 51.9% (active)
